Measurements: PubChem BioAssay AID2071 (Sanford-Burnham Center for Chemical Genomics, 2009)
Screen size: about 280,000 compounds; about 1,700 (0.61%) were called active. Cut-off read from the data, not from the text of the source: active = inhibition mostly above about 24% (no sharp cut-off); inactive = mostly below about 32%. This excerpt belongs to a sample that is enriched for actives.

Assay: NALP1 inflammasome inhibitors in reconstituted yeast, colorimetric, S. cerevisiae, triplicate retest (AID 2071)
Conditions: S. cerevisiae NALP1/ASC/caspase-1 growth, X-gal OD620, 72 h, stronger effect = higher value

Cc1ccc(/C=N/NC(=O)c2cc3ccccc3cc2O)o1
inhibition (at 10 µM unless noted): -11.5% (inactive)

CC(=O)N(C)c1ccc(NC(=O)Nc2cccc3ccccc23)cc1
inhibition (at 10 µM unless noted): 15.8% (inactive)

CCOc1cc(/C=C/c2nc3ccccc3c(=O)[nH]2)cc(Br)c1OC
inhibition (at 10 µM unless noted): 8.1% (inactive)

O=C(c1cccc2ccccc12)N1CCN(c2ccccc2F)CC1
inhibition (at 10 µM unless noted): 41.1% (active)

COc1ccc2oc(=O)c(C(=O)N3CCN(c4ccccc4F)CC3)cc2c1
inhibition (at 10 µM unless noted): 0.6% (inactive)

O=C(c1ccc(CN2CCOCC2)cc1)N1CCN(c2ccccc2F)CC1
inhibition (at 10 µM unless noted): 6.8% (inactive)

COc1ccccc1CNC(=O)[C@@H]1CCCN1C(=O)[C@@H]1Cc2ccccc2CN1C(=O)OC(C)(C)C
inhibition (at 10 µM unless noted): -18.4% (inactive)

COc1ccc(NC(=O)CNC(=O)Cc2ccccc2)cc1OC
inhibition (at 10 µM unless noted): -89.6% (inactive)

COc1ccc(NC(=S)SC)cc1OC
inhibition (at 10 µM): 73.8% (active) | inhibition (triplicate retest, at 20 µM): 94.6%

COc1ccc(NS(=O)(=O)c2ccc(NC(C)=O)cc2)cc1OC
inhibition (at 10 µM unless noted): 26.3% (inactive)

Cc1cc(NC(=O)CCN2CCN(Cc3ccccc3)CC2)ccc1Br
inhibition (at 10 µM unless noted): 16.7% (inactive)

CN(CCO)c1ccc(/C=N/Nc2nncc3ccccc23)cc1
inhibition (at 10 µM unless noted): 3.8% (inactive)

O=C(C(NS(=O)(=O)c1cccc2nsnc12)c1ccccc1)N1CCN(c2ccccc2)CC1 (stereo not drawn)
inhibition (at 10 µM unless noted): 34.4% (active)

O=C(C(NS(=O)(=O)c1cccc2nsnc12)c1ccccc1)N1CCN(c2ccccn2)CC1 (stereo not drawn)
inhibition (at 10 µM unless noted): 8.1% (inactive)

O=C(O)C(NS(=O)(=O)c1cccc2nsnc12)c1ccccc1 (stereo not drawn)
inhibition (at 10 µM unless noted): 15.5% (inactive)

CCOc1ccc(CN2CCN(CCCc3ccccc3)C(CCO)C2)cc1 (stereo not drawn)
inhibition (at 10 µM unless noted): 28.9% (inactive)

CCn1ccnc1CN(C)C(=O)c1cc(COc2ccc(Cl)cc2OC)on1
inhibition (at 10 µM unless noted): -9.7% (inactive)

CC(C)(C)c1ccc(/C=C/C(=O)NCCCn2ccnc2)cc1
inhibition (at 10 µM unless noted): 1.5% (inactive)

CCOc1ccccc1-c1cc(C(=O)N2CCOCC2)c2ccccc2n1
inhibition (at 10 µM unless noted): 0.7% (inactive)

CCOc1ccccc1-c1nc(CN2CCC(C(=O)N3CCOCC3)CC2)c(C)o1
inhibition (at 10 µM unless noted): 29% (active)

COc1ccc(F)c(-c2nc(CN3CCC(c4ccccc4)CC3)c(C)o2)c1
inhibition (at 10 µM unless noted): 13.2% (inactive)

CCOc1ccc(CN2CCNC(=O)C2CC(=O)NCCCC2CCCC2)cc1 (stereo not drawn)
inhibition (at 10 µM unless noted): 1% (inactive)

C/C(=N\NC(=O)c1cc(-c2ccc(O)cc2)nc2ccccc12)c1cccnc1
inhibition (at 10 µM unless noted): -2.6% (inactive)

CCOC(=O)CSc1nc2ccc(C)cc2n2cnnc12
inhibition (at 10 µM unless noted): 10.4% (inactive)

CCCc1cc(=O)[nH]c(SCC(=O)Nc2sc3c(c2C#N)CCCC3)n1
inhibition (at 10 µM unless noted): 9.4% (inactive)

N#Cc1c(NC(=O)CSc2nc3ccccc3c(=O)n2Cc2ccco2)sc2c1CCCC2
inhibition (at 10 µM unless noted): 20.7% (inactive)

COc1ccc(-n2c(SCC(=O)Nc3sc4c(c3C#N)CCCC4)nnc2-c2ccc(O)cc2)cc1
inhibition (at 10 µM unless noted): 40.9% (active)

COc1ccc(C(=O)NCC(=O)N/N=C/c2cccnc2)cc1
inhibition (at 10 µM unless noted): -23.5% (inactive)

CC(C)[C@@H]1COC(c2cccc(C3=N[C@H](C(C)C)CO3)c2)=N1
inhibition (at 10 µM unless noted): 10.4% (inactive)

COc1ccc(C(C[N+](=O)[O-])n2nc(C)cc2C)cc1 (stereo not drawn)
inhibition (at 10 µM unless noted): 103% (active)

COc1ccc(C(=O)CSc2nc(C)cc(C)n2)cc1[N+](=O)[O-]
inhibition (at 10 µM unless noted): -10% (inactive)

COc1ccc(OCc2cn3c(C)cc(C)nc3n2)cc1
inhibition (at 10 µM unless noted): 22.5% (inactive)

CN(Cc1cnccn1)C(=O)c1cc(COc2cccc(C(F)(F)F)c2)on1
inhibition (at 10 µM unless noted): -7.1% (inactive)

S=C(Nc1cccc(Cl)c1)Nc1ccc2c(c1)OCCO2
inhibition (at 10 µM unless noted): 2% (inactive)

Cc1ccc(NC(=O)CN2CCc3ccccc3C2)cc1
inhibition (at 10 µM unless noted): -0.6% (inactive)

CN(c1cccc(NC(=O)c2ccc(CN3CCc4ccccc4C3)cc2)c1)S(C)(=O)=O
inhibition (at 10 µM unless noted): -14.2% (inactive)

Cc1cccc(C)c1NC(=O)c1ccc(CN2CCc3ccccc3C2)cc1
inhibition (at 10 µM unless noted): 29.1% (active)

CCOC(=O)c1ccc(NC(=O)c2cccnc2)cc1
inhibition (at 10 µM unless noted): 16.3% (inactive)

S=C(Nc1ccc(Cl)cc1Cl)N1CCCC1
inhibition (at 10 µM unless noted): 11% (inactive)

CCC(=O)N1CCc2cc(S(=O)(=O)CCC(=O)N3CCN(c4ccccc4F)CC3)ccc21
inhibition (at 10 µM unless noted): 32% (inactive)

O=C(CCCNS(=O)(=O)c1cccc2nsnc12)NCCN1CCN(c2ccccc2F)CC1
inhibition (at 10 µM unless noted): 8.8% (inactive)

O=C(CCS(=O)(=O)c1cccc2nsnc12)N1CCN(c2ccccc2F)CC1
inhibition (at 10 µM unless noted): 42.9% (active)

CN(C(=O)c1cc2c(=O)n3ccccc3nc2s1)C1CCCCC1
inhibition (at 10 µM unless noted): 4.6% (inactive)

CC(=O)NCCNC(=O)c1cc(-c2cccc3ccccc23)nc2ccccc12
inhibition (at 10 µM unless noted): 0.4% (inactive)

C=CCOc1cccc(C2C(C(=O)c3ccc(C)o3)=C(O)C(=O)N2CCCn2ccnc2)c1 (stereo not drawn)
inhibition (at 10 µM unless noted): 13.4% (inactive)

O=C(CNC(=O)c1ccc(F)cc1)c1ccccc1
inhibition (at 10 µM unless noted): 3.2% (inactive)

O=C(NCc1cccc(Cl)c1)C1CCC(=O)N(C2CC2)C1 (stereo not drawn)
inhibition (at 10 µM unless noted): 15.1% (inactive)

O=C(C1CC(=O)N(C2CCCCC2)C1)N1CCN(c2ccccc2)CC1 (stereo not drawn)
inhibition (at 10 µM unless noted): 4.2% (inactive)

O=C(C1CCC(=O)N(C2CC2)C1)N1CCN(c2ccc(Cl)cc2)CC1 (stereo not drawn)
inhibition (at 10 µM unless noted): 26.5% (active)

O=C(NCc1ccccc1)C(=O)NCC1OCCN1S(=O)(=O)c1ccc(Br)cc1 (stereo not drawn)
inhibition (at 10 µM unless noted): 8% (inactive)

OCCNc1nc(Nc2ccc(Cl)c(Cl)c2)nc2ccccc12
inhibition (at 10 µM unless noted): 31.9% (active)

Nc1nc(Nc2ccccc2)nc(NCCO)c1[N+](=O)[O-]
inhibition (at 10 µM unless noted): 2.9% (inactive)

CN(C)c1nc(Nc2ccc(Cl)c(Cl)c2)nc(N(C)C)n1
inhibition (at 10 µM unless noted): 14.2% (inactive)

O=S(=O)(NC1CC2CCC1C2)c1ccc(Cl)cc1 (stereo not drawn)
inhibition (at 10 µM unless noted): -6% (inactive)

Cc1ccc2c(C)c(C(=O)N3CCN(c4ccncc4)CC3)oc2c1C
inhibition (at 10 µM unless noted): 12.6% (inactive)

COc1cc(CN2CCCC(C(=O)c3ccc(SC)cc3)C2)cc(Cl)c1O (stereo not drawn)
inhibition (at 10 µM unless noted): 19.3% (inactive)

COc1ccc(S(=O)(=O)N2CCN(C)CC2)c(C)c1
inhibition (at 10 µM unless noted): 26.4% (inactive)

COc1ccc(C)cc1Nc1n[n+](-c2ccccc2)c(-c2cccc(Cl)c2Cl)s1
inhibition (at 10 µM unless noted): 19.6% (inactive)

Cc1ccccc1C(=O)Nc1ccc(N2CCCCCC2)cc1
inhibition (at 10 µM unless noted): 1.4% (inactive)

CCOC(=O)/C(C#N)=C/c1ccc(N2CCCCC2)cc1
inhibition (at 10 µM unless noted): 6.6% (inactive)

O=C1C=CC(=O)N1c1ccc(N2CCCCC2)cc1
inhibition (at 10 µM): 45.6% (active) | inhibition (triplicate retest, at 20 µM): 114%

CCOc1c2ccc(C(=O)NCc3ccc4c(c3)OCO4)cc2nn1C
inhibition (at 10 µM unless noted): 30.5% (inactive)

CCCn1nc2cc(C(=O)NCc3ccccc3)ccc2c1OCC
inhibition (at 10 µM unless noted): 34.5% (active)

CCOc1c2ccc(C(=O)NCc3ccc(OC(F)(F)F)cc3)cc2nn1C
inhibition (at 10 µM unless noted): 14.9% (inactive)

CCc1noc(C)c1C(=O)N1CCCC(N2CCN(c3ccc(F)cc3)CC2)C1 (stereo not drawn)
inhibition (at 10 µM unless noted): 15% (inactive)

CCOc1ccc(-n2c(SCC(N)=O)nnc2-c2ccco2)cc1
inhibition (at 10 µM unless noted): 7.9% (inactive)

Oc1c(Cl)cc(Cl)c(Cl)c1Cc1c(O)c(Cl)cc(Cl)c1Cl
inhibition (at 10 µM): 121% (active) | inhibition (triplicate retest, at 20 µM): 100%

Cc1cc(S(=O)(=O)NCC(C)C)ccc1OCC(=O)NC1CC1
inhibition (at 10 µM unless noted): 13.3% (inactive)

Cc1ccc2nc(NC(=O)C3CCN(S(=O)(=O)c4ccc5c(c4)oc(=O)n5C)CC3)sc2c1
inhibition (at 10 µM unless noted): 0.1% (inactive)

COc1ccc(NC(=O)C2CCN(S(=O)(=O)c3ccc4[nH]c(=O)oc4c3)CC2)c(OC)c1
inhibition (at 10 µM unless noted): -45% (inactive)

Cn1c(=O)oc2cc(S(=O)(=O)N3CCC(C(=O)Nc4ccc(OC(F)(F)F)cc4)CC3)ccc21
inhibition (at 10 µM unless noted): 22.5% (active)

COCCCNC(=S)N(CCN(C)C)Cc1cc2cc3c(cc2[nH]c1=O)OCCO3
inhibition (at 10 µM unless noted): 8.7% (inactive)

COc1ccc(C(=O)Nc2ccnn2C2CCN(Cc3ccncc3)CC2)cc1
inhibition (at 10 µM unless noted): 14.9% (inactive)

COc1cc(C(=O)NC2CCN(Cc3ccccc3)CC2)cc(Cl)c1OC(C)C
inhibition (at 10 µM unless noted): 19.9% (inactive)

COc1cc2[nH]c(=O)n(CCC(=O)NC3CCN(Cc4ccccc4)CC3)c(=O)c2cc1OC
inhibition (at 10 µM unless noted): 15.6% (inactive)

COc1cc2[nH]c(=O)n(Cc3ccc(C(=O)NC4CCN(Cc5ccccc5)CC4)cc3)c(=O)c2cc1OC
inhibition (at 10 µM unless noted): 36.6% (active)

O=C(N/N=C\C1CC=CCC1)c1ccc(Br)o1 (stereo not drawn)
inhibition (at 10 µM unless noted): 11.4% (inactive)

CCCn1c(C2CCCN2c2nc(-c3ccc(OC)cc3)cs2)nc2ccccc21 (stereo not drawn)
inhibition (at 10 µM unless noted): 21.7% (inactive)

Oc1ccc(N=Nc2nccs2)c(O)c1
inhibition (at 10 µM unless noted): 8.1% (inactive)

Oc1ccc2ccccc2c1N=Nc1nccs1
inhibition (at 10 µM unless noted): 59.8% (active)

Oc1ccc(N=Cc2c(O)ccc3ccccc23)cc1
inhibition (at 10 µM unless noted): -1.8% (inactive)

O=C(NCCNc1ccc([N+](=O)[O-])cc1Cl)c1ccccc1F
inhibition (at 10 µM unless noted): 29.5% (inactive)

c1ccc(C2=Nc3cccc4cccc(c34)N2)cc1
inhibition (at 10 µM unless noted): 47.7% (active)

Fc1ccccc1N=C1Nc2cccc3cccc1c23
inhibition (at 10 µM unless noted): -0.1% (inactive)

COc1ccccc1C1=Nc2cccc3cccc(c23)N1
inhibition (at 10 µM unless noted): 9.5% (inactive)

O=C(c1noc2c1CCCC2)N1CCc2ccccc2C1
inhibition (at 10 µM unless noted): 3.2% (inactive)

COc1ccc(N2CCN(C(=O)c3ccccc3NC(=O)C3=C(C)OCCS3)CC2)cc1
inhibition (at 10 µM unless noted): 13.7% (inactive)

COc1cc(-c2c(-c3ccc4c(c3)OCO4)noc2C)ccc1F
inhibition (at 10 µM unless noted): 3.9% (inactive)

Fc1ccc(NC(=S)N2CCc3[nH]c4ccccc4c3C2)cc1
inhibition (at 10 µM unless noted): -2.7% (inactive)

CCCC(=O)N1CCc2[nH]c3ccccc3c2C1
inhibition (at 10 µM unless noted): 12.2% (inactive)

C=CCNC(=S)N1CCc2[nH]c3ccccc3c2C1
inhibition (at 10 µM unless noted): 36.9% (active)

Cc1ccnc(N2C(=O)c3ccc([N+](=O)[O-])cc3C2=O)c1
inhibition (at 10 µM unless noted): 4.8% (inactive)

O=C(NCc1ccccc1)C1=C[C@@H](c2ccc(C(F)(F)F)cc2)C[C@@H](OCc2ccc(CO)cc2)O1
inhibition (at 10 µM unless noted): -7.3% (inactive)

O=C(C1=C[C@H](c2ccc(C(F)(F)F)cc2)C[C@H](OCc2ccc(CO)cc2)O1)N1CCN(Cc2ccccc2)CC1
inhibition (at 10 µM unless noted): 26.9% (active)

O=C(C1=C[C@H](C2CC2)C[C@H](OCc2ccc(CO)cc2)O1)N1CCN(Cc2ccccc2)CC1
inhibition (at 10 µM unless noted): -5.8% (inactive)
